We go through 12 compounds from PubChem BioAssay (NCI).

About 83,000 compounds went through this panel and 20% of them were active in at least one assay; those are over-represented in the sample as a whole.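 Percent growth is the endpoint: 0 to 100 indicates growth inhibition (40 means 60% inhibition), 0 means no net growth, and negative values indicate cell death.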 Values without a mark were called inactive. Activity calls are given as the source filed them. The calls were made as follows: active = growth percent below 10; inactive = the rest.

Among the test systems are HCT-15 colon; HT29 colon; SNB-75 CNS; U251 CNS; PC-3 prostate; SK-MEL-5 melanoma; UACC-62 melanoma; LOX IMVI melanoma; SK-MEL-28 melanoma.
What all share (assay): NCI-60 one-dose screen, 48 h (100 = growth as untreated, 0 = no growth, -100 = all killed)
In another experiment the test system is SNB-19 CNS. The following applies: 10 µM unless noted.

As for `COc1ccc(-c2cc(-c3ccccc3)c(C#N)c(=O)[nH]2)cc1S(N)(=O)=O`, the growth with HCT-15 colon (10 µM unless noted) was 106%; in the experiment on HT29 colon (10 µM unless noted) it was 105%; with SNB-75 CNS (10 µM unless noted), 89.4%; with SNB-19 CNS it was 92.3%; in the experiment on U251 CNS (10 µM unless noted), 98.5%; with PC-3 prostate (10 µM unless noted), 97.2%. For the same compound, the growth with SK-MEL-5 melanoma (10 µM unless noted) was 104%; in the experiment with UACC-62 melanoma (10 µM unless noted), 110%; in the experiment with LOX IMVI melanoma (10 µM unless noted) it was 94.5%; in the experiment with SK-MEL-28 melanoma (10 µM unless noted), 107%.
Take `Nc1nn2c(-c3cc4cc(Br)ccc4oc3=O)ccnc2c1N=Nc1ccc(S(N)(=O)=O)cc1`: the growth in the experiment on HCT-15 colon (10 µM unless noted) is 103%; in the experiment on HT29 colon (10 µM unless noted), 92.4%; with SNB-75 CNS (10 µM unless noted), 116%; in the experiment with SNB-19 CNS it was 41.6%; with U251 CNS (10 µM unless noted) it was 28.1%; with PC-3 prostate (10 µM unless noted), 87.5%. The growth in the experiment with SK-MEL-5 melanoma (10 µM unless noted) was 63.7%; in the experiment with UACC-62 melanoma (10 µM unless noted), 83.7%; with LOX IMVI melanoma (10 µM unless noted), 63.8%; with SK-MEL-28 melanoma (10 µM unless noted), 80.7%.
Regarding `CC/C(=C(\c1ccc(O)cc1)c1ccc(OCCNC)cc1)c1ccccc1`, the growth is 107% with HCT-15 colon (1 µM); 69.8% with HCT-15 colon (10 µM); 98.7% in the experiment on HT29 colon (1 µM); 55.6% with HT29 colon (10 µM); 110% in the experiment with SNB-75 CNS (1 µM); 62.7% in the experiment on SNB-75 CNS (10 µM). For the same compound, the growth with U251 CNS (1 µM) is 98.6%; in the experiment on U251 CNS (10 µM), 57.4%; in the experiment on PC-3 prostate (1 µM), 101%; in the experiment on PC-3 prostate (10 µM), 83%; in the experiment with SK-MEL-5 melanoma (1 µM) it was 97.1%; in the experiment on SK-MEL-5 melanoma (10 µM) it was 89.2%. Further, the growth with UACC-62 melanoma (1 µM) is 91.6%; with UACC-62 melanoma (10 µM), 101%; with LOX IMVI melanoma (1 µM), 86.9%; with LOX IMVI melanoma (10 µM) it was 83.1%; in the experiment with SK-MEL-28 melanoma (1 µM), 98.5%; with SK-MEL-28 melanoma (10 µM) it was 93.3%.
Consider `N#CC1=C(c2cccs2)Nc2c(c(-c3ccccc3)nn2-c2ccccc2)C12C(=O)Nc1ccc(Br)cc12` (stereo not drawn), for which the growth is -6.66% (active) in the experiment on HCT-15 colon (10 µM unless noted); -32.8% (active) in the experiment on HT29 colon (10 µM unless noted); -39.5% (active) with SNB-75 CNS (10 µM unless noted); 7.99% (active) in the experiment with SNB-19 CNS; -47.8% (active) in the experiment with U251 CNS (10 µM unless noted); -3.33% (active) in the experiment with PC-3 prostate (10 µM unless noted). Also, the growth in the experiment on SK-MEL-5 melanoma (10 µM unless noted) was 0.371% (active); in the experiment on UACC-62 melanoma (10 µM unless noted), -52.3% (active); with LOX IMVI melanoma (10 µM unless noted), -11.3% (active); in the experiment with SK-MEL-28 melanoma (10 µM unless noted), -69.6% (active).
On to `COc1ccc(N=Nc2c(N)nn3c(-c4ccc5c(c4)C=S=C5)ccnc23)cc1`, for which the growth in the experiment with HCT-15 colon (10 µM unless noted) is 18.2%; with HT29 colon (10 µM unless noted) it was 47.6%; in the experiment with SNB-75 CNS (10 µM unless noted) it was 35.6%; with SNB-19 CNS, 59.7%; with U251 CNS (10 µM unless noted), 34.5%; in the experiment on PC-3 prostate (10 µM unless noted), 25%. The growth in the experiment on SK-MEL-5 melanoma (10 µM unless noted) was 16.9%; in the experiment with UACC-62 melanoma (10 µM unless noted), 38%; with LOX IMVI melanoma (10 µM unless noted), 13%; with SK-MEL-28 melanoma (10 µM unless noted), 63.1%.
With `OC(c1ccccc1)(c1ccccc1)C1CCN(c2ccc3nnc(Cl)n3n2)CC1`, the growth is 18.1% in the experiment with HCT-15 colon (10 µM unless noted); 26.8% in the experiment on HT29 colon (10 µM unless noted); 61.3% in the experiment with SNB-75 CNS (10 µM unless noted); 63.3% in the experiment on SNB-19 CNS; 45.9% with U251 CNS (10 µM unless noted); 16.2% in the experiment with PC-3 prostate (10 µM unless noted). The growth was -84.6% (active) in the experiment with SK-MEL-5 melanoma (10 µM unless noted), 54.5% in the experiment with UACC-62 melanoma (10 µM unless noted), 38.3% in the experiment with LOX IMVI melanoma (10 µM unless noted) and 52.2% in the experiment on SK-MEL-28 melanoma (10 µM unless noted).
Take `COc1ccc(C(=O)/C=C/c2ccc3c(c2)OCCO3)cc1S(N)(=O)=O`: the growth is 41.9% in the experiment on HCT-15 colon (10 µM unless noted); 33.4% with HT29 colon (10 µM unless noted); 82.5% in the experiment with SNB-75 CNS (10 µM unless noted); 51.4% with SNB-19 CNS; 12.2% with U251 CNS (10 µM unless noted); 103% in the experiment with PC-3 prostate (10 µM unless noted). In addition, the growth in the experiment on SK-MEL-5 melanoma (10 µM unless noted) was 99.8%; in the experiment on UACC-62 melanoma (10 µM unless noted) it was 87.9%; in the experiment with LOX IMVI melanoma (10 µM unless noted) it was 23.7%; in the experiment with SK-MEL-28 melanoma (10 µM unless noted) it was 101%.
Regarding `N#Cc1c(NC(=O)N2CCOCC2)n(-c2ccc(OC(F)(F)F)cc2)c2cc(F)ccc12`, the growth in the experiment on HCT-15 colon (10 µM unless noted) was 95.5%; in the experiment with HT29 colon (10 µM unless noted) it was 90%; in the experiment with SNB-75 CNS (10 µM unless noted), 140%; in the experiment with SNB-19 CNS, 117%; in the experiment with U251 CNS (10 µM unless noted), 98.8%; in the experiment with PC-3 prostate (10 µM unless noted), 83.9%. The growth in the experiment on SK-MEL-5 melanoma (10 µM unless noted) was 82.4%; in the experiment with UACC-62 melanoma (10 µM unless noted), 73.2%; in the experiment with LOX IMVI melanoma (10 µM unless noted), 102%; with SK-MEL-28 melanoma (10 µM unless noted), 89.5%.
In the case of `Fc1ccc(Nc2nnc(-c3c[nH]c4ccccc34)o2)cc1`, the growth was 66.7% in the experiment on HCT-15 colon (10 µM unless noted); 102% in the experiment with HT29 colon (10 µM unless noted); 88.9% with SNB-75 CNS (10 µM unless noted); 85% with SNB-19 CNS; 84.8% in the experiment with U251 CNS (10 µM unless noted); 70.8% with PC-3 prostate (10 µM unless noted). Also, the growth with SK-MEL-5 melanoma (10 µM unless noted) is 91.4%; in the experiment with UACC-62 melanoma (10 µM unless noted), 77.8%; in the experiment on LOX IMVI melanoma (10 µM unless noted), 72.2%; with SK-MEL-28 melanoma (10 µM unless noted), 106%.
Take `O=C(N/N=C/c1ccc(-c2cccc([N+](=O)[O-])c2)s1)c1[nH]c2ccc(Br)cc2c1-c1ccccc1`: the growth was 84.9% in the experiment with HCT-15 colon (10 µM unless noted); 109% with HT29 colon (10 µM unless noted); 86.8% with SNB-75 CNS (10 µM unless noted); 56.1% in the experiment on SNB-19 CNS; 73.4% with U251 CNS (10 µM unless noted); 85.7% in the experiment with PC-3 prostate (10 µM unless noted). For the same compound, the growth with SK-MEL-5 melanoma (10 µM unless noted) was 93.8%; in the experiment on UACC-62 melanoma (10 µM unless noted) it was 70.5%; with LOX IMVI melanoma (10 µM unless noted) it was 85.8%; in the experiment on SK-MEL-28 melanoma (10 µM unless noted), 87.6%.
Take `O=C(N/N=C/c1ccc(B(O)O)s1)c1[nH]c2ccc(Br)cc2c1-c1ccccc1`: the growth in the experiment on HCT-15 colon (10 µM unless noted) was -92.4% (active); with HT29 colon (10 µM unless noted), -63.3% (active); in the experiment with SNB-75 CNS (10 µM unless noted) it was -72.7% (active); in the experiment with SNB-19 CNS, -97.3% (active); in the experiment with U251 CNS (10 µM unless noted), -79.8% (active); in the experiment with PC-3 prostate (10 µM unless noted), -9.11% (active). The growth with SK-MEL-5 melanoma (10 µM unless noted) is -95.3% (active); in the experiment on UACC-62 melanoma (10 µM unless noted), -99.5% (active); in the experiment on LOX IMVI melanoma (10 µM unless noted), -99.3% (active); with SK-MEL-28 melanoma (10 µM unless noted) it was -93.3% (active).
Turning to `CCCCCCCCc1cccc(CC(=O)Nc2ccc(C)cc2C(=O)O)c1`, the growth in the experiment on HCT-15 colon (10 µM unless noted) is 13.2% [25 µM]; in the experiment with HT29 colon (10 µM unless noted), 35.9% [25 µM]; in the experiment on SNB-75 CNS (10 µM unless noted) it was 74.1% [25 µM]; in the experiment on SNB-19 CNS, 50.9% [25 µM]; with U251 CNS (10 µM unless noted), 38.2% [25 µM]; in the experiment with PC-3 prostate (10 µM unless noted) it was 46.8% [25 µM]. The growth in the experiment on SK-MEL-5 melanoma (10 µM unless noted) was 36.5% [25 µM]; with UACC-62 melanoma (10 µM unless noted), 49.4% [25 µM]; in the experiment on LOX IMVI melanoma (10 µM unless noted), 3.4% [25 µM] (active); in the experiment with SK-MEL-28 melanoma (10 µM unless noted) it was 65.5% [25 µM].
